Compounds without any hit were thinned out: in the full panel of roughly 83,000, 20% have a hit.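 48-hour exposure, single concentration, 96-well plates; percent growth endpoint where 0 means no net growth. Active: below 10.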 Active and inactive are the calls of the source.
Key:
Test in all cases: NCI-60 one-dose screen, 48 h (100 = growth as untreated, 0 = no growth, -100 = all killed)
Settings in all cases: 10 µM unless noted
NCI-H226 lung = system: NCI-H226 lung
NCI-H322M lung = system: NCI-H322M lung
HOP-62 NSCLC = system: HOP-62 NSCLC
NCI-H460 lung = system: NCI-H460 lung
HOP-92 NSCLC = system: HOP-92 NSCLC
NCI-H522 lung = system: NCI-H522 lung
A549/ATCC NSCLC = system: A549/ATCC NSCLC
786-0 renal = system: 786-0 renal
COLO 205 colon = system: COLO 205 colon
DU-145 prostate = system: DU-145 prostate
K-562 leukemia = system: K-562 leukemia
MALME-3M melanoma = system: MALME-3M melanoma
MDA-MB-231 breast = system: MDA-MB-231 breast
RXF 393 renal = system: RXF 393 renal
SF-268 CNS = system: SF-268 CNS
SF-295 CNS = system: SF-295 CNS
SF-539 CNS = system: SF-539 CNS
UACC-257 melanoma = system: UACC-257 melanoma
M14 melanoma = system: M14 melanoma
HCT-15 colon = system: HCT-15 colon

Measured: growth

CN(C)S(=O)(=O)c1oc(-c2ccccc2)nc1C#N
active: NCI-H522 lung -64.7% | K-562 leukemia 5.64% | MALME-3M melanoma -23.6% | HCT-15 colon -11.6%
inactive: NCI-H226 lung 98.2% | NCI-H322M lung 99.6% | HOP-62 NSCLC 99.6% | NCI-H460 lung 109% | HOP-92 NSCLC 74.2% | A549/ATCC NSCLC 105% | 786-0 renal 66.1% | COLO 205 colon 75.9% | DU-145 prostate 34.7% | MDA-MB-231 breast 52.2% | RXF 393 renal 39% | SF-268 CNS 116% | SF-295 CNS 99.3% | SF-539 CNS 84.4% | UACC-257 melanoma 103% | M14 melanoma 27.5%

O=C1Nc2cc(Cl)ccc2/C1=C\c1ccc(OCc2ccc(Br)cc2F)cc1
inactive: COLO 205 colon 12.4%
active: NCI-H226 lung -50.9% | NCI-H322M lung -23.8% | HOP-62 NSCLC -21.1% | NCI-H460 lung -82.4% | HOP-92 NSCLC -58.5% | NCI-H522 lung -28.2% | A549/ATCC NSCLC -28.9% | 786-0 renal -92.5% | DU-145 prostate -13.2% | K-562 leukemia 3.55% | MALME-3M melanoma -66.9% | MDA-MB-231 breast -2.27% | RXF 393 renal -67.3% | SF-268 CNS -11.9% | SF-295 CNS -83.2% | SF-539 CNS -87.9% | UACC-257 melanoma 8.13% | M14 melanoma -43.9% | HCT-15 colon 6.12%

CCN(CC)c1ccc(C=O)c(OCc2cn(CC(=O)Nc3ccc(Cl)cc3)nn2)c1
inactive: NCI-H226 lung 77.5% | NCI-H322M lung 94.9% | HOP-62 NSCLC 89.9% | NCI-H460 lung 52% | HOP-92 NSCLC 81.4% | NCI-H522 lung 80.9% | A549/ATCC NSCLC 87.9% | 786-0 renal 72.9% | COLO 205 colon 111% | DU-145 prostate 81% | K-562 leukemia 51.7% | MALME-3M melanoma 91.5% | MDA-MB-231 breast 80.4% | RXF 393 renal 34.1% | SF-268 CNS 84.6% | SF-295 CNS 65.8% | SF-539 CNS 75% | UACC-257 melanoma 108% | M14 melanoma 87.7% | HCT-15 colon 61.4%

CCOC(=O)c1c(Nc2ccccc2)nn2c(N)c(C#N)c(-c3ccc(Cl)cc3)nc12
inactive: NCI-H226 lung 42.1% | NCI-H322M lung 77.4% | HOP-62 NSCLC 53.9% | NCI-H460 lung 12.1% | HOP-92 NSCLC 43.2% | NCI-H522 lung 72.3% | A549/ATCC NSCLC 46% | 786-0 renal 38.7% | COLO 205 colon 69.4% | DU-145 prostate 62% | K-562 leukemia 69.1% | MALME-3M melanoma 85% | MDA-MB-231 breast 69.9% | RXF 393 renal 64.6% | SF-268 CNS 61.1% | SF-295 CNS 26.8% | SF-539 CNS 64.3% | UACC-257 melanoma 95.8% | M14 melanoma 81.2% | HCT-15 colon 76%

CN(C)CCCOc1c2ccc(Cl)cc2nc2c1oc1ccc(Cl)cc12
active: NCI-H226 lung 1.15% | NCI-H460 lung -74.2% | HOP-92 NSCLC 3.27% | A549/ATCC NSCLC -45.3% | 786-0 renal -93.2% | COLO 205 colon -11.1% | DU-145 prostate -75.7% | K-562 leukemia -39.8% | MALME-3M melanoma 0.745% | MDA-MB-231 breast -48.3% | RXF 393 renal -86.6% | M14 melanoma -49.5% | HCT-15 colon -80.5%
inactive: NCI-H322M lung 18.8% | HOP-62 NSCLC 32.8% | NCI-H522 lung 21% | SF-268 CNS 25.9% | SF-295 CNS 11.9% | SF-539 CNS 16.5% | UACC-257 melanoma 41.3%

Cn1ccnc1C(=O)/C=C/c1ccc(NC(=O)Nc2ccc(Cl)cc2)cc1
inactive: NCI-H226 lung 81.9% | NCI-H322M lung 95.1% | HOP-62 NSCLC 94.8% | NCI-H460 lung 59.6% | HOP-92 NSCLC 104% | NCI-H522 lung 78.2% | A549/ATCC NSCLC 86.8% | 786-0 renal 56.8% | COLO 205 colon 95.9% | DU-145 prostate 75.7% | K-562 leukemia 47.6% | MALME-3M melanoma 84.2% | MDA-MB-231 breast 73.4% | RXF 393 renal 70.1% | SF-268 CNS 81.8% | SF-295 CNS 85.9% | SF-539 CNS 83.1% | UACC-257 melanoma 100% | M14 melanoma 84.4% | HCT-15 colon 47.1%

CS(=O)(=O)c1ccc(-c2nc3ccccn3c2-c2nc3ccc([N+](=O)[O-])cc3[nH]2)cc1
inactive: NCI-H226 lung 92.2% | NCI-H322M lung 92% | HOP-62 NSCLC 105% | NCI-H460 lung 101% | HOP-92 NSCLC 93.7% | NCI-H522 lung 92.4% | A549/ATCC NSCLC 99.8% | 786-0 renal 101% | COLO 205 colon 103% | DU-145 prostate 99.8% | K-562 leukemia 91.3% | MALME-3M melanoma 86% | MDA-MB-231 breast 86.5% | RXF 393 renal 101% | SF-268 CNS 94.1% | SF-295 CNS 92.2% | SF-539 CNS 89.5% | UACC-257 melanoma 106% | M14 melanoma 97.3% | HCT-15 colon 97.1%

CN(C)c1ccc(-c2c(NC(C)(C)C)nc3c(OCCc4ccccc4)cccn23)cc1
active: NCI-H460 lung 3.22% | HOP-92 NSCLC -27.5% | NCI-H522 lung 5.7% | COLO 205 colon -84.6% | K-562 leukemia 3.1% | RXF 393 renal -25.8% | SF-295 CNS -12.7% | UACC-257 melanoma 3.18% | HCT-15 colon 0.0072%
inactive: NCI-H226 lung 10.6% | NCI-H322M lung 12.2% | HOP-62 NSCLC 25.1% | A549/ATCC NSCLC 23.2% | 786-0 renal 20.8% | DU-145 prostate 33.2% | MALME-3M melanoma 12.9% | MDA-MB-231 breast 25.5% | SF-268 CNS 56.6% | SF-539 CNS 17.8% | M14 melanoma 29.7%

C#Cc1nc(C2=C(C)C(=N\O)/C(=N/O)C2)cs1
active: 786-0 renal -90.9%
inactive: NCI-H226 lung 101% | NCI-H322M lung 99.2% | HOP-62 NSCLC 101% | NCI-H460 lung 97% | HOP-92 NSCLC 88.5% | NCI-H522 lung 91.8% | A549/ATCC NSCLC 95.3% | COLO 205 colon 118% | DU-145 prostate 92.2% | K-562 leukemia 94% | MALME-3M melanoma 94.4% | MDA-MB-231 breast 61.4% | RXF 393 renal 104% | SF-268 CNS 86.1% | SF-295 CNS 101% | SF-539 CNS 93.9% | UACC-257 melanoma 102% | M14 melanoma 89.6% | HCT-15 colon 94.5%

Nc1cc(-c2c[nH]c3ccc(Cl)cc23)nc2cc(-c3c[nH]c4ccc(Cl)cc34)nn12
active: K-562 leukemia 4.93%
inactive: NCI-H226 lung 71.3% | NCI-H322M lung 56.8% | HOP-62 NSCLC 85.7% | NCI-H460 lung 12.1% | HOP-92 NSCLC 28.9% | NCI-H522 lung 28.8% | A549/ATCC NSCLC 44.2% | 786-0 renal 60.5% | COLO 205 colon 93.2% | DU-145 prostate 53.4% | MALME-3M melanoma 90.6% | MDA-MB-231 breast 49.3% | RXF 393 renal 75% | SF-268 CNS 54% | SF-295 CNS 33.6% | SF-539 CNS 65.5% | UACC-257 melanoma 83.9% | M14 melanoma 48.6% | HCT-15 colon 11.1%

CC(=O)c1ccc(Nc2nc(SC(C)C)nc(-c3ccccc3)c2C#N)cc1
inactive: NCI-H226 lung 123% | NCI-H322M lung 98.7% | HOP-62 NSCLC 92.7% | NCI-H460 lung 101% | HOP-92 NSCLC 70.2% | NCI-H522 lung 86.8% | A549/ATCC NSCLC 93.5% | 786-0 renal 84.7% | COLO 205 colon 114% | DU-145 prostate 91.2% | K-562 leukemia 92.6% | MALME-3M melanoma 112% | MDA-MB-231 breast 95.7% | RXF 393 renal 103% | SF-268 CNS 91.9% | SF-295 CNS 109% | SF-539 CNS 95.5% | UACC-257 melanoma 108% | M14 melanoma 118% | HCT-15 colon 101%

CCOC(=O)c1c(Nc2ccccc2)nn2c(N)c(C#N)c(-c3ccc(F)cc3)nc12
inactive: NCI-H226 lung 90.6% | NCI-H322M lung 101% | HOP-62 NSCLC 91.7% | NCI-H460 lung 86.8% | HOP-92 NSCLC 99.5% | NCI-H522 lung 90.5% | A549/ATCC NSCLC 96.1% | 786-0 renal 80.8% | COLO 205 colon 93.4% | DU-145 prostate 83.2% | K-562 leukemia 52.3% | MALME-3M melanoma 91.8% | MDA-MB-231 breast 78.6% | RXF 393 renal 84.9% | SF-268 CNS 85.6% | SF-295 CNS 86.5% | SF-539 CNS 88.1% | UACC-257 melanoma 101% | M14 melanoma 91.2% | HCT-15 colon 69.8%

COc1cccc(NC2=CC(=O)C(C)=C(C)C2=O)c1
inactive: NCI-H226 lung 97% | NCI-H322M lung 102% | HOP-62 NSCLC 106% | NCI-H460 lung 101% | HOP-92 NSCLC 104% | NCI-H522 lung 49.8% | A549/ATCC NSCLC 101% | 786-0 renal 95.8% | COLO 205 colon 103% | DU-145 prostate 113% | K-562 leukemia 12.5% | MALME-3M melanoma 101% | MDA-MB-231 breast 41.4% | RXF 393 renal 55.8% | SF-268 CNS 74.5% | SF-295 CNS 105% | SF-539 CNS 21.7% | UACC-257 melanoma 54.7% | M14 melanoma 97% | HCT-15 colon 91.9%

Clc1ccc2c(NCCCn3ccnc3)c3oc4ccccc4c3nc2c1
inactive: NCI-H226 lung 51.4% | NCI-H322M lung 40.7% | HOP-62 NSCLC 65.9% | HOP-92 NSCLC 33.1% | NCI-H522 lung 44% | A549/ATCC NSCLC 34.4% | COLO 205 colon 31.8% | DU-145 prostate 24.6% | MALME-3M melanoma 43.2% | MDA-MB-231 breast 36.7% | RXF 393 renal 32.3% | SF-268 CNS 45.3% | SF-295 CNS 26.3% | SF-539 CNS 27.4% | UACC-257 melanoma 80.7% | M14 melanoma 61.7% | HCT-15 colon 13.7%
active: NCI-H460 lung -7.61% | 786-0 renal -9.95% | K-562 leukemia 8.56%

O=C1Nc2ccccc2Oc2ccc(S(=O)(=O)CC3CO3)cc21 (stereo not given)
inactive: NCI-H226 lung 95.7% | NCI-H322M lung 93.7% | HOP-62 NSCLC 101% | NCI-H460 lung 79.5% | HOP-92 NSCLC 88.8% | NCI-H522 lung 32.8% | A549/ATCC NSCLC 77.2% | 786-0 renal 98.1% | COLO 205 colon 50.1% | DU-145 prostate 61.2% | K-562 leukemia 18% | MALME-3M melanoma 87.7% | MDA-MB-231 breast 48.4% | RXF 393 renal 58.1% | SF-268 CNS 80.2% | SF-295 CNS 66.3% | SF-539 CNS 69.7% | UACC-257 melanoma 65% | M14 melanoma 57.5% | HCT-15 colon 21.2%

From PubChem BioAssay (NCI)
